LMP1 NFkB inh: inhibitors of Epstein-Barr LMP1-induced NF-kappaB reporter | LMP1-induced NF-kappaB luciferase reporter cells, luminescence | inhibition, % at 12.5 µM | 0.69% of 350,000 active; in the data active means inhibition above about 41%; inconclusive means no clear call, values can overlap the other calls;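 further: 0% = neutral control wells and 100% = reference inhibitor control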
TRPM1 prom inh: MITF TRPM1 promoter inhibition in SK-MEL-5 cells. SK-MEL-5 TRPM1 promoter luciferase, 24 h. inhibition, % at 12.5 µM. 0.83% of 330,000 active;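 active means mean inhibition across replicates of 60% or more, whatever share of single replicates reaches that level; inconclusive means some that reach 60%, reason not given; inactive means mean inhibition across replicates below 60%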
Wnt bcat act: activators of Wnt/beta-catenin signaling; Wnt/beta-catenin reporter cell assay, activator, plate reader; activation, % at 9.35 µM; 1.2% of 300,000 active; AID 743398; in the data active means activation above about 30%, passing the limit was not always enough; inconclusive means no clear call, values can overlap the other calls;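 further: 0% = neutral control wells and 100% = positive control wells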
esBAF inh: SWI/SNF esBAF complex inhibition | mouse ES cells, Bmi1-luciferase knock-in reporter, 24 h; 100% = twice the neutral-well signal | reporter increase, % at 12.5 µM | 2% of 350,000 active; in the data active means activation above about 40%; inconclusive means no clear call, values can overlap the other calls;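 further: 0% = median of the plate's neutral control wells and 100% = double that signal; a rise in the Bmi1 reporter signal indicates esBAF inhibition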
MITF TRPM1 HTS: MITF TRPM1 promoter activation in melanoma cells; SK-MEL-5 TRPM1-promoter luciferase, 24 h; % of positive control, neutral wells = 0; activation, % at 12.5 µM; 0.75% of 300,000 active;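 active means mean activation of at least 80% with every replicate also reaching 80%; inconclusive means mean reaches 80% but some replicate falls short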;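 further: 0% = neutral control wells and 100% = parthenolide positive control wells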
Statin myotox sup: suppression of simvastatin myotoxicity | C2C12 myotubes + simvastatin, ATP luminescence, 48 h; scaled: DMSO 0, geranylgeraniol control 100 | rescue of ATP level, % at 7.49 µM | 0.78% of 330,000 active | AID 602340;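 active means mean ATP rescue above about 67%, or every replicate alone reaching that limit, limit read from the data, passing the limit was not always enough; inconclusive means no clear call, values can overlap the other calls; inactive means mean under the limit and some replicate under it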;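 further: myotubes were challenged with 10 µM simvastatin during compound exposure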
Ring1 derepress: de-represses Ring1 in mouse ESCs, confirming esBAF inhibition. shares compounds with esBAF inh. fold change at 33 µM. mouse ESC E14, Ring1 mRNA RT-qPCR fold change. 550 tested, under 10 active;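 active means Ring1 gene expression raised more than 2-fold over untreated cells in both replicates at either tested dose; inconclusive means only one replicate above 2-fold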;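 further: Ring1 transcript normalised to actin housekeeping signal by TaqMan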
esBAF Fgf4 qPCR: esBAF inhibition confirmed by Fgf4 repression | Fgf4 expression fold change at 33 µM | shares compounds with esBAF inh | mouse ESC E14, Fgf4 mRNA qPCR fold change; hits give low values | 4% of 550 active;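 active means Fgf4 expression under 0.8 fold of control in both repeat measurements at one or both tested doses; inconclusive means under 0.8 fold in just a single repeat measurement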;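 further: Fgf4 transcript normalised to actin in duplex TaqMan qPCR; cells exposed to compound for 24 h before lysis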
Bmi1 derepress: esBAF inhibition confirmed by Bmi1 de-repression. mouse ESE14 ES cells, Bmi1 mRNA qPCR fold; hits give high values. 550 tested, under 10 active. shares compounds with esBAF inh. fold change at 33 µM;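 active means Bmi1 expression fold change above 6 at either tested concentration, seen in replicate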;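 further: higher fold means more Bmi1 de-repression and stronger esBAF inhibition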
A549 tox SP: cytotoxicity in A549 cells; shares compounds with esBAF inh; plate reader; cell viability change % (negative = cytotoxic), % at 25 µM, hits read low; 550 tested, under 10 active; AID 743188; call rule not given here
HepG2 tox SP: HepG2 cell cytotoxicity at single point; shares compounds with esBAF inh; plate reader; hits give low values; activity change, negative = inhibition, % at 25 µM; 4% of 550 active; AID 743189; in the data active means activity change below about -50%
HEK293 tox SP: cytotoxicity in HEK293 cells | AID 743190 | plate reader | 3% of 550 active | activity change, negative = inhibition, % at 25 µM, hits read low | shares compounds with esBAF inh; in the data active means activity change below about -38%, passing the limit was not always enough
* marks the source's active call; other numbers are inactive results; ? = inconclusive; . = no result shown. Shown are actives, neighbours in structure and some others; about 4% of the full set was active somewhere.

SMILES	LMP1 NFkB inh	TRPM1 prom inh	Wnt bcat act	esBAF inh	MITF TRPM1 HTS	Statin myotox sup	Ring1 derepress	esBAF Fgf4 qPCR	Bmi1 derepress	A549 tox SP	HepG2 tox SP	HEK293 tox SP
Cc1cccc(OCCC(=O)Nc2ccc(C)c(S(=O)(=O)N3CCCCC3)c2)c1	10	5	0	.	-8	.	.	.	.	.	.	.
CN(CCc1ccccn1)C(=O)CCc1nnc(CCCc2ccccc2)o1	-40	-23	-1	110*	28	-2	0.96	0.94	1.3	-7	-6	-5
CC(=O)Nc1ccc2c(c1Br)Cc1ccccc1-2	-18	-72	46*	69*	68	-1	1.2	0.92	2.8	-8	8	-7
CC(NC(=O)c1cc(COc2ccc(-n3cncn3)cc2)on1)c1ccc(F)cc1 (configuration not stated)	-10	.	16	59*	.	2	1.1	?	1.5	-12	45	13
C[C@H](c1ccccc1)N1C[C@H](COCc2ccccc2)Oc2cc(N3CC[C@@H](N(C)C)C3)ccc2S1(=O)=O	.	.	-3	.	.	.	.	.	.	.	.	.
CC(C)c1ccc(NC(=O)c2cccnc2)cc1	-40	-93	.	85*	91*	-14	1.1	0.81	1.6	-1	-27	5
Oc1ccc(/C=N/Nc2nccnc2Cl)c(O)c1	33	-4	3	-45	.	8	.	.	.	.	.	.
COC(=O)CN(C)C(=O)c1ccc2nc(Cc3cccc(Cl)c3)oc2c1	-20	-99	23	66*	107*	-2	1.2	1	1.3	-18	-20	-14
O=C(CN1CCOCC1)Nc1ccc(Br)cn1	-11	0	.	6	-1	12	.	.	.	.	.	.
O=C(O)c1ccc2c(c1)C(=O)N(CCc1c[nH]c3ccccc13)C2=O	-34	-56	16	47*	63	5	1.2	0.98	1.5	-2	-3	3
CC(NC(=O)c1ccc(F)cc1)C(c1cccs1)N1CCN(C)CC1 (configuration not stated)	12	12	-2	.	-5	.	.	.	.	.	.	.
Cc1ccccc1OCC(O)Cn1c(NCCN(C)C)nc2c1c(=O)n(C)c(=O)n2C (configuration not stated)	8	-1	-1	-4	4	-2	.	.	.	.	.	.
O=C(Nc1ccc2[nH]ncc2c1)c1cccc(F)c1	-14	-47	-3	24	.	-1	.	.	.	.	.	.
COc1ccc(-c2cc(C(=O)NCc3cccnc3)no2)cc1OC	-4	-8	.	10	9	4	.	.	.	.	.	.
O=C(Nc1ccc2c(c1)COC2=O)c1ccc(Cl)c(Cl)c1	-8	-57	16	75*	52	-4	1.3	1.1	1	-14	-32	-12
CC1CCCCN1C(=O)COc1ccc(NC(=O)c2ccco2)cc1 (configuration not stated)	-3	-20	23	0	.	.	.	.	.	.	.	.
Cc1nc(NC(=O)/C=C/c2ccccc2)sc1C(=O)Nc1cccc(Cl)c1	-16	14	-2	.	-13	.	.	.	.	.	.	.
CCOCCCNc1ncnc2c1nc1n2CCCC1	-1	0	-2	5	4	-13	.	.	.	.	.	.
COc1ccc2c(c1)CC/C(=C/c1ccccn1)C2=O	5	-38	26	68*	46	3	1.1	0.37*	5	-4	-16	-22
Cc1csc2nc(CSc3nncn3-c3ccccc3)c(Br)n12	-2	-6	.	8	5	3	.	.	.	.	.	.
CC(C)N1CC2(CC(c3ccccc3F)=NO2)CN1C(=O)c1ccc(C(C)(C)C)cc1 (configuration not stated)	-21	.	-1	75*	.	2	0.92	0.89	1.7	-6	-1	-9
CCOC(=O)c1ccc2c(c1)n(CC)c(/C=C/N(C)c1ccccc1)[n+]2CC	7	?	1	.	-62	.	.	.	.	.	.	.
Cc1ccc(C)c(NC(=O)c2cc(-c3cc(C)c(C)cc3O)n[nH]2)c1	-32	-102	11	57*	100*	-59	1.4	0.84	1.6	-3	-16	-2
Cc1nc2nc(-c3ccc(F)cc3)cn2nc1C	13	-15	22	.	18	.	.	.	.	.	.	.
CCn1c2ccccc2c2cc(NC(=O)N3CCCCC3)ccc21	-67	.	4	96*	.	1	1.1	0.94	1.9	7	7	-1
SMILES	LMP1 NFkB inh	TRPM1 prom inh	Wnt bcat act	esBAF inh	MITF TRPM1 HTS	Statin myotox sup	Ring1 derepress	esBAF Fgf4 qPCR	Bmi1 derepress	A549 tox SP	HepG2 tox SP	HEK293 tox SP
Cc1cccc(C(=O)OCC(=O)c2csc(N3CCCCC3)n2)c1[N+](=O)[O-]	-3	-3	17	3	7	-4	.	.	.	.	.	.
COc1ccc(CCn2nnc3ccccc3c2=O)cc1OC	-25	.	-9	61*	.	-2	1.1	0.99	0.86	10	-16	8
Cc1ccccc1-c1cnc2c(c1)C(=O)N([C@H](C)CO)C[C@H](C)[C@@H](CN(C)Cc1ccncc1)O2	.	.	.	2	.	-24	.	.	.	.	.	.
CC(=O)c1c(C)[nH]c(C(=O)OCc2ccc(Br)cc2)c1C	-8	-28	5	64*	31	5	1.4	1.1	2	-8	-24	-22
O=C(Nc1ccc2ccccc2c1)c1cccc2ccccc12	-31	-32	-3	77*	32	3	1.1	0.95	1.8	-9	22	-11
O=C(COC(=O)C12CC3CC(CC(O)(C3)C1)C2)NCCc1ccc(Cl)cc1	-2	-8	-2	.	9	.	.	.	.	.	.	.
O=c1oc(-c2ccccc2)cc2ccccc12	.	.	1	77*	.	10	1.3	1	2	3	-13	-3
CCn1cc(C(=O)O)c(=O)c2cc(F)c(N3CCN(C(=S)NC(=O)c4ccccc4Br)CC3)cc21	-6	8	-1	5	-8	3	.	.	.	.	.	.
CCc1ccc2cc3c(cc2n1)C(=O)c1ccccc1-3	.	.	?	61*	.	-14	1.3	?	3.8	9	-11	6
COC(=O)c1c(C)[nH]c(C(=O)C(C)OC(=O)C2=NNC(=O)CC2)c1C (configuration not stated)	3	6	3	.	-2	.	.	.	.	.	.	.
O=C(Nc1ccc(OCC(=O)N2CCOCC2)cc1)Nc1cccc(Cl)c1	-3	1	0	.	1	.	.	.	.	.	.	.
c1ccc(-c2noc(CC3CCCCC3)n2)cc1	-35	-76	10	58*	?	5	1.2	1.2	1.1	-6	-21	-5
O=C(Nc1ccccc1N1CCOCC1)c1cnccn1	2	6	-3	-6	-4	-80	.	.	.	.	.	.
C[C@@H]1CN([C@@H](C)CO)C(=O)c2cc(Br)cnc2O[C@H]1CN(C)S(=O)(=O)c1ccccc1	-16	.	-3	1	.	-5	.	.	.	.	.	.

Assay outcomes deposited in PubChem by Broad Institute.
